Test results: PubChem BioAssay (NCI)
About 83,000 compounds went through this panel and 20% of them were active in at least one assay; those are over-represented in the sample as a whole.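 Cells were grown in 96-well plates and exposed to the test compound at a single concentration for 48 hours; results are reported as percent growth, with values below 10 considered active.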 A number with no mark means an inactive call. Activity calls are given as the source filed them.

Assays:
Test in all cases: NCI-60 one-dose screen, 48 h (100 = growth as untreated, 0 = no growth, -100 = all killed)
HCT-15 colon = details: 10 µM unless noted
HT29 colon = details: 10 µM unless noted
SNB-75 CNS = details: 10 µM unless noted
SNB-19 CNS = details: 10 µM unless noted
U251 CNS = details: 10 µM unless noted
PC-3 prostate = details: 10 µM unless noted
SK-MEL-5 melanoma = details: 10 µM unless noted
UACC-62 melanoma = details: 10 µM unless noted
SK-MEL-28 melanoma = details: 10 µM unless noted
LOX IMVI melanoma = details: 10 µM

SMILES	growth (HCT-15 colon)	growth (HT29 colon)	growth (SNB-75 CNS)	growth (SNB-19 CNS)	growth (U251 CNS)	growth (PC-3 prostate)	growth (SK-MEL-5 melanoma)	growth (UACC-62 melanoma)	growth (SK-MEL-28 melanoma)	growth (LOX IMVI melanoma) [%]
O=c1cc(C(F)(F)F)[nH]c(=S)[nH]1	103%	108%	102%	94.4%	101%	116%	98.7%	99.5%	105%	
NC(=S)N/N=C/c1ccc(OC(=O)COc2ccccc2)cn1	76.8%	84.1%	59.3%	74.9%	42.3%	63.9%	38.4%	13.9%	83%	19.1
Cc1cc2nc(C)c(C)nc2cc1C	107%	108%	99.4%	111%	98.3%	81.4%	95.3%	99.5%	110%	97.2
CCOc1ccccc1NC(=O)CCl	85.9%	89.3%	88.3%	101%	29%	83.5%	71.2%	83.7%	87%	85.3
NC(=O)NCCO	109%	100%	105%	104%	92.5%	94.5%	98%	95.5%	113%	97.7
Cc1ccccc1NC(=O)Oc1ccc(Cl)cc1C(=O)c1ccccc1	94.1%	100%	77.7%	96%	87.6%	95.2%	97.3%	85.4%	106%	
CC(=O)N(CCCCCCN(C(C)=O)C(C)=O)C(C)=O	107% [100 µM]	114% [100 µM]	87.9% [100 µM]	99.2% [100 µM]	107% [100 µM]	104% [100 µM]	104% [100 µM]	97% [100 µM]	105% [100 µM]	
COC1OC(C(O)C(O)CO)C(O)C(O)C1O (stereo unspecified)	99.1%	100%	95.6%	105%	98.9%	95.6%	107%	102%	101%	
Cc1onc(-c2c(F)cccc2Cl)c1-c1ncc(-c2ccc(Br)cc2)o1	17.7%	24.9%	65.8%	42.9%	39.6%	41%	10.8%	34%	50.3%	
Nc1c(O)c(S(=O)(=O)O)c(O)c2c1C(=O)c1ccccc1C2=O	15.9%	14%	24.7%	26.2%	20.2%	23.8%	5.72% (active)	34.6%	42.5%	
O=C(CCCl)OCCOc1ccccc1	105%	102%	96.1%	108%	99.9%	95.9%	108%	108%	107%	96.6
Cn1/c(=N\N=C\c2ccccc2OCCO)sc2ccccc21	82.4%	109%	115%	96.7%	100%	76.5%	88%	90%	124%	
CC1CN(CCO)CC(C)O1 (stereo unspecified)	102%	114%	96.5%	102%	102%	104%	102%	94.1%	104%	
Clc1ccc(/C=C/c2ccccn2)cc1	89.5%	111%	72.5%	96.3%	81.1%	81.4%	101%	106%	99%	98.6
Cn1c(=O)[nH]c2ccccc2c1=O	101%	98.4%	91%	94.3%	93.6%	130%	101%	102%	117%	
NC(=S)c1c(N)n(C2OC(CO)C(O)C2O)c2ncnc(N)c12 (stereo unspecified)	3.4% (active)	5.09% (active)	-8.18% (active)	14.9%	17.3%	-10.1% (active)	-77.5% (active)	-73.7% (active)	-46.8% (active)	

SMILES	growth (HCT-15 colon)	growth (HT29 colon)	growth (SNB-75 CNS)	growth (SNB-19 CNS)	growth (U251 CNS)	growth (PC-3 prostate)	growth (SK-MEL-5 melanoma)	growth (UACC-62 melanoma)	growth (SK-MEL-28 melanoma)	growth (LOX IMVI melanoma) [%]
N#Cc1ccc(OC(=O)Nc2c(Cl)cc(Cl)cc2Cl)cc1	107%	104%	127%	99.5%	104%	99.5%	97.2%	102%	104%	
Nc1ncc([N+](=O)[O-])cn1	108%	81.2%	99.1%	95.6%	96.2%	88.7%	94.6%	98.9%	103%	
C1Cc2onc(-c3noc4c3CCC4)c2C1	105%	104%	116%	98.8%	106%	103%	102%	96.5%	111%	
Cc1[nH]nc(C(N)=O)c1[N+](=O)[O-]	95.2%	108%	99.6%	93.2%	103%	100%	91.2%	90.3%	93.2%	97.2
N#C/C(=C\NC(=S)N=Nc1c(O)[nH]c2ccccc12)c1nc2ccccc2s1	101%	106%	85.1%	104%	92.5%	86.1%	94.9%	94.3%	112%	
C=CCc1cc(OC)c(O)c(OC)c1	98.7%	99.7%	90.9%	109%	97.2%	95.4%	99.8%	103%	108%	
CCC(/C=C\C(C)=O)CC	101%	107%	99%	99.5%	96.6%	91.3%	102%	106%	101%	
Clc1ncnc2nc[nH]c12	96.4%	107%	82.9%	96.4%	103%	96.4%	98.9%	91.1%	99.8%	
CC(=O)CSc1ncnc2nc[nH]c12	96.1%	104%	89.3%	99.7%	101%	92.5%	95.8%	74.6%	82.3%	42.2
CCC12OC(COc3ccccc3)CN1CCN2c1ccccc1 (stereo unspecified)	105% [100 µM]	111% [100 µM]	84.4% [100 µM]	96.9% [100 µM]	101% [100 µM]	102% [100 µM]	104% [100 µM]	89.5% [100 µM]	103% [100 µM]	
c1cc(CNCCNCc2ccncc2)ccn1	110%	109%	92.5%	104%	101%	92.1%	107%	101%	101%	
CC1(c2ccccc2)CO1 (stereo unspecified)	102%	112%	89.9%	102%	97.6%	104%	105%	104%	105%	
Cc1ccc(S(=O)(=O)Oc2ccc3sc4c(CO)ccc(NCCN(C)C)c4c(=O)c3c2)cc1	-93.8% [100 µM] (active)	-84.3% [100 µM] (active)	-92.1% [100 µM] (active)	-83.7% [100 µM] (active)	-74.7% [100 µM] (active)	-86.8% [100 µM] (active)	-94.3% [100 µM] (active)	-95.5% [100 µM] (active)	-85.1% [100 µM] (active)	
COc1nc(Nc2cccc(C(F)(F)F)c2)nc(OC)n1	103%	96.1%	84.3%	101%	89.4%	98.7%	94%	103%	109%	
O=C(OCC1CCCO1)c1ccc([N+](=O)[O-])cc1 (stereo unspecified)	104%	108%	85.8%	102%	91.7%	88.4%	104%	99.8%	108%	
Cc1ccc(C2CCCCC2)cc1Br	100%	95.8%	98.4%	95.6%	88.1%	94%	102%		101%	103
